PubChem BioAssay AID590 (National Center for Advancing Translational Sciences (NCATS), 2007)
Screen size: about 59,000 compounds; about 6,500 (11%) were called active. Roughly 15% stayed inconclusive and do not appear here. Cut-off read from the data, not from the text of the source: active = max dye-equivalent concentration above about 10 nM; inconclusive = mostly about 1.1 nM to 9.6 nM; inactive = weaker than that. For the sample, actives were picked, then their nearest neighbours and some compounds at random.

Test: qHTS Assay for Spectroscopic Profiling in A350 Spectral Region
Settings: Compound autofluorescence, 340/450 nm, Alexa 350 dye-equivalents; active compounds read high

Compound | max dye-equivalent concentration
C/C(O)=C\c1nc(=O)c2c(C)cc(C)nc2n1-c1ccccc1 | 44 nM (active)
c1ccc(-n2ncc3c(N4CCCC4)ncnc32)cc1 | inactive
O=C(Nc1ccncc1)c1c(F)cccc1F | inactive
O=C(NCCN1CCOCC1)c1c(F)c(F)c(F)c(F)c1F | inactive
Cn1c2ccccc2c2c(C(=O)N3CCN(c4ccc(F)cc4)CC3)cn(C3CCCC3)c(=O)c21 | 13 nM (active)
CC(C)(C)NCC[C@@H](O)c1cc(C(F)(F)F)nc2c(C(F)(F)F)cccc12 | inactive
COc1ccc2[nH]c(=O)c(CN(CC3CCCO3)C(=O)Nc3ccccc3)cc2c1 (stereo unspecified) | 100 nM (active)
O=S(=O)(c1ccccc1)N(CC(O)CN1CCCCC1)c1ccccc1 (stereo unspecified) | inactive
O=S(=O)(c1cccs1)N1CCN(Cc2ccccc2)CC1 | inactive
CN(C(=O)CSc1nnnn1-c1ccccc1)C1CCCCC1 | inactive
O=C(NC1CCCCC1)n1c(=O)oc2cc(S(=O)(=O)N3CCCCC3)ccc21 | inactive
O=c1c2cc3c(=O)n(CC4CCCO4)c(=O)c3cc2c(=O)n1CC1CCCO1 (stereo unspecified) | inactive
Cc1cc(C)c(C(=O)CN2C(=O)CCC2=O)cc1C | inactive
Cc1cc(C(=O)CC#N)c(C)n1CC(F)(F)F | inactive
CCCC(=O)N(CCc1ccccc1)Cc1nc2ccccc2c(=O)[nH]1 | inactive
COc1cc2c(cc1OC)C(c1ccncc1)CC(=O)N2 (stereo unspecified) | inactive
COc1ccc(S(=O)(=O)N2CCCC2)c(C)c1C | inactive
COc1ccc(-c2cc(C(=O)NC(C(=O)O)C(C)C)c(C)o2)cc1OC (stereo unspecified) | inactive
COc1cc(C2C3C(=O)N(c4ccccc4)C(=O)C3ON2c2ccccc2)ccc1O (stereo unspecified) | inactive
CNC(=O)C1CC(=O)N(Cc2ccc3c(c2)OCO3)C(=Nc2ccc(F)cc2)S1 (stereo unspecified) | inactive
Cc1ccc(S(=O)(=O)c2c(N)n(C)c3nc4ccccc4nc23)cc1 | 3600 nM (active)
CS(=O)(=O)N1CCC2(CC1)CN(Cc1cc(C(F)(F)F)cc(C(F)(F)F)c1)C2 | inactive
Cc1ccc(C(=O)Nc2nnc(-c3cccs3)s2)cc1C | 72 nM (active)
COc1ccc(OC)c(NC(=O)Cn2c(=O)oc3ccccc32)c1 | inactive

Compound | max dye-equivalent concentration
O=C1NC(c2ccncc2)Nc2sc3c(c21)CCCC3 (stereo unspecified) | 58 nM (active)
COc1ccc2nc(NC3=NCN(CC4CCCO4)CN3)nc(C)c2c1 (stereo unspecified) | 82 nM (active)
NCCNCC1CCNCC1 | inactive
CCOC(=O)c1c(N)c(C#N)nn1-c1ccccc1C(=O)OC | inactive
CC(C)(C)c1cc(C(=O)NCc2cccnc2)ccn1 | inactive
Fc1ccccc1OCCCCn1cncn1 | inactive
CCn1c(=O)cc(SCC(=O)NCc2ccc3c(c2)OCO3)c2ccccc21 | inactive
Cn1c(=O)[nH]c(=O)c2c1nc(NCCCn1ccnc1)n2Cc1cccc(Br)c1 | inactive
Cc1cc(C)n(C(=O)c2ccc(S(=O)(=O)N3CCCC3)cc2)n1 | inactive
Cc1cc(Br)ccc1NC(=O)C1CCCO1 (stereo unspecified) | inactive
CC(=O)NS(=O)(=O)c1ccccc1 | inactive
O=C(NCc1ccco1)c1cnn2c(C(F)(F)F)cc(-c3ccco3)nc12 | 300 nM (active)
COc1ccc2[nH]c(=O)c(-c3noc(-c4ccc(F)cc4)n3)cc2c1 | 14 nM (active)
Cc1c(-c2nn(C)c(=O)c3ccccc23)oc2ccc(F)cc2c1=O | inactive
CCN1CCCC1CNC(=O)Cn1cnc2ccc(S(=O)(=O)N3CCC(C)CC3)cc2c1=O (stereo unspecified) | inactive
O=C(CN1CCN(c2ccc(F)cc2)CC1)Nc1cccc(C(F)(F)F)c1 | inactive
Cc1cc(Cl)c(S(=O)(=O)NCC2CCCO2)cc1OCC(N)=O (stereo unspecified) | inactive
CC1(N2CCOCC2)CC2(O)C(=[N+]1[O-])CCc1nonc12 (stereo unspecified) | inactive
OCCCN1c2ccccc2Nc2nnc(-c3ccccc3)cc21 | 110 nM (active)
COc1ccccc1-n1nnnc1S(=O)(=O)Cc1ccc(Cl)cc1 | inactive
CC(C)=C(NC(=O)c1ccco1)C(=O)NCCc1nc2ccccc2[nH]1 | inactive
Cc1ccc2nc(-c3ccc(SCC(=O)Nc4cc(C)on4)nc3)[nH]c2c1 | 30 nM (active)
COC(=O)C1=C(N)Oc2cc(C)oc(=O)c2C1c1cccnc1 (stereo unspecified) | inactive
CNC(=O)c1cc2c(ccc3ccccc32)oc1=N | 11000 nM (active)

Compound | max dye-equivalent concentration
COc1ccc(C(=O)N2CCC3(CC2)CCN(c2ccccn2)CC3)cc1 | inactive
Cc1ccc(C(=O)NCC(=O)O)cc1S(=O)(=O)N1CCCCC1 | inactive
CCOC(=O)c1cccc(NC(=O)CCc2c(C)nc3ncnn3c2C)c1 | inactive
CS(=O)(=O)N1CCC2(CC1)CN(Cc1ccccc1)C2 | inactive
CC1CCN(Cc2nc3c(c(=O)n(C)c(=O)n3C)n2CCc2ccccc2)CC1 | inactive
COc1cccc(N2C(=O)CC(N3CCN(S(=O)(=O)c4ccccc4)CC3)C2=O)c1 (stereo unspecified) | inactive
CC(C)OC(=O)c1cc(NC(=O)C2C3CCC(O3)C2C(=O)O)cc(C(=O)OC(C)C)c1 (stereo unspecified) | 13 nM (active)
COc1ccc(N2C(=O)c3cccc4cccc(c34)C2=O)nn1 | 160 nM (active)
Cc1cc(C)cc(NC(=O)N2CCC(NC(=O)c3ccc(F)cc3)CC2)c1 | inactive
Cc1ccc(C(=O)Nc2ccccc2C(=O)NC2CCCCC2)cc1S(=O)(=O)N1CCOCC1 | inactive
O=C(CC1OC(=O)c2ccccc21)NC1CCCCC1 (stereo unspecified) | inactive
Cn1c(COc2ccc(Cl)cc2)nc2ccccc2c1=O | inactive
CCOC(=O)CN(C)Cc1c[nH]c2ccccc12 | inactive
CCOc1ccc2[nH]c(=O)c(C(c3nnnn3CCOC)N3CCOCC3)cc2c1 (stereo unspecified) | 690 nM (active)
O=C1c2cccc3cccc(c23)N1CN1CCN(c2ccccn2)CC1 | 16 nM (active)
COc1ccccc1-n1cnc2cc(C(=O)NCC3CCCO3)ccc21 (stereo unspecified) | inactive
c1ccc(CSCCc2ccncc2)cc1 | inactive
Cc1cccc(N(CC(O)CN(C)C)S(=O)(=O)c2ccccc2)c1 (stereo unspecified) | inactive
CC(C)N(C(=O)COC(=O)c1ccccc1C(=O)N1CCN(c2ccc(F)cc2)CC1)C(C)C | inactive
COc1ccc(CCNC(=O)C2CCN(c3nn4c(=O)cc(C)nc4s3)CC2)cc1OC | inactive
COc1ccc(CN(C(=O)c2cccs2)c2nccs2)cc1OC | inactive
CC(=O)N1CCC2(CCCN(Cc3ccccc3)C2)CC1 | inactive
CCCN1CCN(CCCNC(=O)CN2C(=O)COc3ccccc32)CC1 | inactive
